Measurements reported in PubChem BioAssay (EPA / NIEHS).
Activity calls are given as the source filed them. Rule for the calls: active = hit-call score of the fitted dose curve at least 0.9, where 1 is the maximum; inactive = score below 0.9.

Key:
[1] = ATG_M_61_CIS: Attagene CIS-FACTORIAL HepG2 Assay for M61 Transcription Factor (Internal Marker) (AID 2282937); conditions: HepG2 Attagene CIS-FACTORIAL M61 internal marker reporter; actives raise or lower the signal
Outline: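 Transfect HepG2 with MRTUs; dose 24 h; isolate RNA; reverse-transcribe with DNase I treatment; PCR-amplify, FAM-label and cut with HpaI for 2 h at 37 C; resolve by CE. Bidirectional fitting against DMSO.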

[2] = ATG_EGR_CIS: Attagene CIS-FACTORIAL HepG2 Assay for human Early Growth Response 1 (EGR1) (AID 2282938); conditions: HepG2 Attagene CIS-FACTORIAL EGR reporter mRNA; actives raise or lower the signal
Outline: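 After a 24 h treatment of transiently transfected HepG2 cells, total RNA was reverse-transcribed and reporter sequences PCR-amplified, labelled and run on capillary electrophoresis. Reporters sit under cis-regulatory promoters sensing endogenous factors.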

[3] = ATG_M_19_CIS: Attagene CIS-FACTORIAL HepG2 Assay for M19 Transcription Factor (Internal Marker) (AID 2282939); conditions: HepG2 Attagene CIS-FACTORIAL M19 internal marker reporter; actives raise or lower the signal
Outline: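 Transfect HepG2 with MRTU reporter library → dose chemical, 24 h → isolate total RNA, reverse-transcribe with oligo(dT) → PCR, 6-FAM label, HpaI cut (2 h, 37 C) → capillary electrophoresis. Bidirectional fit vs DMSO.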

[4] = ATG_ERE_CIS: Attagene CIS-FACTORIAL HepG2 Assay for Estrogen Response Element (ERE) (AID 2282940); conditions: HepG2 ERE cis-reporter, Attagene RNA transcript; actives raise or lower the signal
Outline: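 Transient MRTU transfection of human HepG2; cis-element promoters; 24 h dosing; total RNA → RT (oligo dT) → PCR → 6-FAM primer extension → HpaI digest → CE fluorescence. Bidirectional fit, DMSO baseline.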

[5] = ATG_Ets_CIS: Attagene CIS-FACTORIAL HepG2 Assay for human Erythroblast Transformation Specific (ETS) (AID 2282941); conditions: HepG2 ETS cis-reporter transcription, actives raise or lower the signal
Outline: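 Human HepG2 hepatoma cells were transiently transfected with promoter-driven reporter constructs and treated for 24 hours. Reporter transcripts were quantified by RT-PCR with fluorescent primer extension; bidirectional curve fitting used DMSO as reference.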

[6] = target: Hepatocyte nuclear factor 3-beta (Homo sapiens) (UniProt Q9Y261); assay: ATG_FoxA2_CIS: Attagene CIS-FACTORIAL HepG2 Assay for human Forkhead box A2 (FOXA2) (AID 2282942); conditions: HepG2 cis-reporter transcription factor activity, 24 h; actives raise or lower the signal
Outline: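 24 h dosing of HepG2 bearing cis-reporter constructs; mRNA readout by RT-PCR/CE fluorescence; bidirectional fit, DMSO baseline.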

[7] = ATG_FoxO_CIS: Attagene CIS-FACTORIAL HepG2 Assay for human Forkhead box O (FoxO) (AID 2282943); conditions: HepG2 Attagene cis-reporter, FoxO element, mRNA; actives raise or lower the signal
Outline: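 Values reflect reporter mRNA induction or loss in HepG2 cells 24 h post-dosing, fitted bidirectionally with DMSO as negative control and baseline. Detection used RT-PCR and fluorescence capillary electrophoresis.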

[8] = ATG_GATA_CIS: Attagene CIS-FACTORIAL HepG2 Assay for human GATA Binding Protein (AID 2282944); conditions: HepG2 GATA cis-element reporter, Attagene multiplex mRNA; actives raise or lower the signal
Outline: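 Transient MRTU transfection, HepG2, 24 h compound exposure. Total RNA → oligo(dT) RT → PCR → 6-FAM primer extension → HpaI cut → CE. Bidirectional fit vs DMSO.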

[9] = ATG_E_Box_CIS: Attagene CIS-FACTORIAL HepG2 Assay for human Enhancer Box (E-box) (AID 2282936); conditions: HepG2 E-box cis-reporter transcription, actives raise or lower the signal
Outline: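 Multiplexed CIS reporter system in transiently transfected HepG2 cells measures native transcription factor activity. Reporter RNA after 24 h exposure is profiled by RT-PCR-capillary electrophoresis.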

Sequence of Hepatocyte nuclear factor 3-beta (Homo sapiens) (Q9Y261 whole entry, looked up): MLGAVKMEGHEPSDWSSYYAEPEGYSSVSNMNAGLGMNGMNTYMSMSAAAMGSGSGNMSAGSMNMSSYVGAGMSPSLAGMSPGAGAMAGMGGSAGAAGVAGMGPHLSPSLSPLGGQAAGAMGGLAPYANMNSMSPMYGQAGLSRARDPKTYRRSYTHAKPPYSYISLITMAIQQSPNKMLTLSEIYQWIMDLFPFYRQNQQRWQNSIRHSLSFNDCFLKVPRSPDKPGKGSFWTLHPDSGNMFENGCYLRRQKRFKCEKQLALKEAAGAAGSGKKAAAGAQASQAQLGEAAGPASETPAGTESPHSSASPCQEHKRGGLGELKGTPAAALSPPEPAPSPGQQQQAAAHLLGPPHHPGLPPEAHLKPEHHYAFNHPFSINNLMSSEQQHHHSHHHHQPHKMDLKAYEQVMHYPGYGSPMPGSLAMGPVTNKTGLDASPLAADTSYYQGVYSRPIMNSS

SMILES | outcome [1] | AC50 [2] | outcome [3] | outcome [4] | outcome [5] | AC50 [6] | outcome [7] | outcome [8] | outcome [9] | outcome [2] | AC50 [4] | outcome [6] | AC50 [9] | AC50 [8]
CCCN(CC)CC1COC2(CCC(C(C)(C)C)CC2)O1 (stereo unspecified) | inactive | 15 µM (active) | inactive | inactive | inactive | 16.9 µM (active) | inactive | inactive |  |  |  |  |  | 
CCOP(=S)(OCC)Oc1nc(Cl)n(C(C)C)n1 | inactive |  | inactive |  |  |  | inactive | inactive | inactive | inactive | 50 µM (active) | inactive |  | 
N#CN=C1SCCN1Cc1ccc(Cl)nc1 | inactive |  | inactive | inactive |  |  | inactive | inactive | inactive | inactive |  | inactive |  | 
Nc1c(Cl)c(F)nc(OCC(=O)O)c1Cl | inactive |  | inactive | inactive | inactive |  | inactive | inactive |  | inactive |  | inactive |  | 
Cc1nc(N(C)C)nc(OC(=O)N(C)C)c1C | inactive |  | inactive | inactive | inactive |  | inactive | inactive |  | inactive |  | inactive |  | 
CCOc1nc(C(Cl)(Cl)Cl)ns1 | inactive |  | inactive | inactive |  |  | inactive | inactive |  | inactive |  | inactive |  | 
COc1cc(Cl)c(OC)cc1Cl | inactive |  | inactive | inactive |  |  | inactive | inactive | inactive | inactive |  | inactive |  | 
COCC(C)N(C(=O)CCl)c1c(C)csc1C (stereo unspecified) | inactive |  | inactive | inactive | inactive |  | inactive | inactive | inactive | inactive |  | inactive |  | 
CCNP(=S)(OC)O/C(C)=C/C(=O)OC(C)C (stereo unspecified) | inactive |  | inactive |  |  |  | inactive | inactive |  | inactive | 13.4 µM (active) | inactive |  | 
C=CCOC(=O)C(C)(C)OC(=O)c1cc(-n2c(=O)cc(C(F)(F)F)n(C)c2=O)ccc1Cl | inactive |  | inactive | inactive |  |  | inactive | inactive |  | inactive |  | inactive |  | 
CC1(C)C(C(=O)OC(C#N)c2cccc(Oc3ccccc3)c2)C1(C)C (stereo unspecified) | inactive |  | inactive | inactive | inactive |  | inactive | inactive |  | inactive |  | inactive |  | 
COC(=O)c1c(C(F)F)nc(C(F)(F)F)c(C2=NCCS2)c1CC(C)C | inactive |  | inactive |  | inactive |  | inactive |  |  | inactive | 13.8 µM (active) | inactive | 9.92 µM (active) | 88.5 µM (active)
Cn1c(-c2ccccc2)cc(-c2ccccc2)[n+]1C | inactive |  | inactive | inactive |  |  | inactive | inactive | inactive | inactive |  | inactive |  | 
CCOC(=O)C(C)OC(=O)c1cc(Oc2ccc(C(F)(F)F)cc2Cl)ccc1[N+](=O)[O-] (stereo unspecified) | inactive |  | inactive |  |  |  | inactive | inactive |  | inactive | 34.1 µM (active) | inactive |  | 
CCOc1cc(C(C)(C)C)ccc1C1COC(c2c(F)cccc2F)=N1 (stereo unspecified) | inactive |  | inactive | inactive | inactive |  | inactive | inactive | inactive | inactive |  | inactive |  | 
Clc1cccc(C(Cl)(Cl)Cl)n1 | inactive |  | inactive | inactive |  |  | inactive | inactive |  | inactive |  | inactive |  | 
CCCCOCN(C(=O)CCl)c1c(CC)cccc1CC | inactive |  | inactive | inactive |  |  | inactive | inactive |  | inactive |  | inactive |  | 
Cc1ccc(N=CN(C)C=Nc2ccc(C)cc2C)c(C)c1 | inactive |  | inactive | inactive |  |  | inactive | inactive |  | inactive |  | inactive |  | 
CCSC(=O)N1CCCCCC1 | inactive |  | inactive | inactive | inactive |  | inactive | inactive |  | inactive |  | inactive |  | 
COC(=O)N(C(=O)N1CO[C@@]2(C(=O)OC)Cc3cc(Cl)ccc3C2=N1)c1ccc(OC(F)(F)F)cc1 | inactive |  | inactive | inactive | inactive |  | inactive | inactive |  | inactive |  | inactive |  | 
C=C(C)CN(CC)c1c([N+](=O)[O-])cc(C(F)(F)F)cc1[N+](=O)[O-] | inactive |  | inactive |  | inactive |  | inactive | inactive |  | inactive | 31.2 µM (active) | inactive |  | 
CC(C)N1C(=O)c2ccccc2NS1(=O)=O | inactive |  | inactive | inactive | inactive |  | inactive | inactive | inactive | inactive |  | inactive |  | 
Cc1cc(C)nc(Nc2ccccc2)n1 | inactive | 50 µM (active) | inactive | inactive |  |  | inactive | inactive |  |  |  | inactive |  | 
CCN(CC)C(=O)C(C)Oc1cccc2ccccc12 (stereo unspecified) | inactive |  | inactive |  |  |  | inactive | inactive |  | inactive | 25.2 µM (active) | inactive |  | 
COC(=O)NS(=O)(=O)c1ccc(N)cc1 | inactive |  | inactive | inactive | inactive |  | inactive | inactive | inactive | inactive |  | inactive |  | 
